The results in this text go back to the supplement of paper PMC9135407.

The assay concerns primary human hepatic stellate cells (donor 1). The assay can be described thus: scaled lipid accumulation score (0 = DMSO-like, 1 = nortriptyline-like); higher = stronger HSC inactivation (lipid re-accumulation), active = hit call of the paper. The settings on record: 48 h. The procedure: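 Primary lipid accumulation screen in primary human hepatic stellate cell myofibroblasts (donor 1, passage 8) in 384-well plates. 100 nL of library compound was pin-transferred into 30 µL medium in duplicate, and cells were treated for 48 h. The 'Scaled' score combines distance from plate baseline, toxicity and reproducibility penalties, and is normalised to nortriptyline (positive) and DMSO (negative) controls on each plate. A hit is defined as scaled >0.85 or among the top 3 wells per plate.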

Where [1] appears, read: library stock concentration: 1 mM.
Where [2] appears, read: library stock concentration: 10 mM.
Setting [3] is: library stock concentration: 3.33 mM.
The mark [4] stands for this setting: library stock concentration: 80 uM.
Setting [5] is: library stock concentration: 400 uM.
Setting [6] is: library stock concentration: 2 mM.

Structures are written as SMILES. Values joined by “and” are separate entries in the source; they are usually repeats but may differ in a detail not shown here. Identical values can stand only once. Counter-ions that a name gives are not always drawn. The whole screen tested about 5,800 compounds, of which about 620 (11%) showed activity. For the sample, actives were picked, then their nearest neighbours and some compounds at random. Unmarked numbers belong to inactive results.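 How the source made its calls: active = score above a cut-off or among the top three wells of a plate; in these data no inactive exceeds 0.85.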 Some results are limits rather than exact numbers.

`CC1CCN=C(N)C1` (stereo not drawn) [2-Imino-4-methylpiperidine (acetate)]: the “scaled lipid accumulation score” value under setting [1] was 0.011.

As to `N#C/C(=C\c1ccc(O)c(O)c1)C(=O)NCCCCc1ccccc1`, the “scaled lipid accumulation score” value under setting [2] was ≤ 0.

Turning to `CCCCCOc1ccccc1C(O)CC#CCCCC(=O)OC` (stereo not drawn), under setting [1], the “scaled lipid accumulation score” value was 0.022.

Consider `CNS(=O)(=O)CCc1ccc2[nH]cc(C3CCN(C)CC3)c2c1` [Naratriptan hydrochloride], for which the “scaled lipid accumulation score” value under setting [2] was 0.019.

`CN1CCC[C@@H]1Cc1c[nH]c2ccc(CCS(=O)(=O)c3ccccc3)cc12` [Eletriptan HBr]: the “scaled lipid accumulation score” value runs as follows: under setting [3], 0.194; under setting [2], 0.202.

Regarding `CN1CCC[C@@H]1Cc1c[nH]c2ccc(CCS(=O)(=O)c3ccccc3)cc12` [Eletriptan hydrobromide], the “scaled lipid accumulation score” value under setting [2] was 0.624.

For the compound `Br.CN1CCC[C@@H]1Cc1c[nH]c2ccc(CCS(=O)(=O)c3ccccc3)cc12` [Eletriptan hydrobromide], the “scaled lipid accumulation score” value under setting [2] was 0.912 (active).

For `CNS(=O)(=O)CCc1ccc2[nH]cc(C3CCN(C)CC3)c2c1` [Naratriptan], the “scaled lipid accumulation score” value was ≤ 0 under setting [3] and ≤ 0 under setting [2].

As to `COC(=O)N[C@H](C(=O)N1CCC[C@H]1c1ncc(-c2ccc(-c3ccc(-c4cnc([C@@H]5CCCN5C(=O)[C@@H](NC(=O)OC)C(C)C)[nH]4)cc3)cc2)[nH]1)C(C)C` [listing 1 of 2 here], the “scaled lipid accumulation score” value under setting [2] was 1.04 (active).

On to `COC(=O)N[C@H](C(=O)N1CCC[C@H]1c1ncc(-c2ccc(-c3ccc(-c4cnc([C@@H]5CCCN5C(=O)[C@@H](NC(=O)OC)C(C)C)[nH]4)cc3)cc2)[nH]1)C(C)C` [listing 2 of 2 here], for which the “scaled lipid accumulation score” value under setting [3] was 0.322.

With `CCCCC[C@H](O)/C=C/[C@@H]1C2C[C@H](CCCCC(=O)O)O[C@@H]2C[C@H]1O` (stereo partly drawn) [6.beta.-Prostaglandin I1], under setting [1], the “scaled lipid accumulation score” value is 0.004.

Take `CC(N)(Cc1ccc(O)c(O)c1)C(=O)O` (stereo not drawn): the “scaled lipid accumulation score” value under setting [2] was ≤ 0.

Turning to `CC(C)CN1CCC(CNCc2ccc(C#CC(C)(C)O)s2)CC1`, the “scaled lipid accumulation score” value under setting [2] was 0.671 (active).

For `Cc1c(C)c2c(c(C)c1O)CCC(C)(CCCC(C)C(=O)O)O2` (stereo not drawn), the “scaled lipid accumulation score” value under setting [1] is ≤ 0.

As for `C[C@H]1C[C@H]2[C@@H]3CCC4=CC(=O)C=C[C@]4(C)[C@H]3C(=O)C[C@]2(C)[C@@]1(O)C(=O)CO` [Meprednisone], the “scaled lipid accumulation score” value under setting [3] was 0.055 and the “scaled lipid accumulation score” value under setting [2] is ≤ 0.

With `Cc1ccc(F)c(NC(=O)Nc2ccc(-c3cccc4[nH]nc(N)c34)cc2)c1` [listing 1 of 2 here], under setting [2], the “scaled lipid accumulation score” value is 1.08 (active).

Regarding `Cc1cc(NC(=O)Nc2ccc(N(C)C)cc2)c2cc(F)cc(F)c2n1`, the “scaled lipid accumulation score” value under setting [3] is 0.007; the “scaled lipid accumulation score” value under setting [2] was 0.001 and ≤ -0.006.

Turning to `Cc1ccc(F)c(NC(=O)Nc2ccc(-c3cccc4[nH]nc(N)c34)cc2)c1` [listing 2 of 2 here], the “scaled lipid accumulation score” value was 0.001 under setting [4]; ≤ -0.009 and ≤ -0.005 under setting [5]; 0.233 and 0.419 under setting [6]; 0.446 under setting [2].

`Cc1ccc(F)c(NC(=O)Nc2ccc(-c3cccc4[nH]nc(N)c34)cc2)c1` [Linifanib (ABT-869)]: the “scaled lipid accumulation score” value runs as follows: under setting [3], ≤ 0; under setting [2], ≤ 0.

Consider `CCCCCCCCCCCCC(=O)NC1CCOC1=O` [N-tridecanoyl-L-Homoserine lactone], for which the “scaled lipid accumulation score” value under setting [1] was ≤ 0.

On to `COc1cccc(C=NCCN=Cc2cccc(OC)c2[O-])c1[O-].[Cl-].[Mn+3]`, for which the “scaled lipid accumulation score” value is ≤ 0 under setting [3] and 0.234 under setting [2].

As for `Cc1ccc(/C=N/NC(=O)c2ccccc2Oc2ccccc2)o1`, under setting [2], the “scaled lipid accumulation score” value was ≤ -0.001.

In the case of `CN(C)C(=O)n1nnnc1Cc1ccc(-c2ccccc2)cc1`, under setting [2], the “scaled lipid accumulation score” value is 0.554.

As to `O=C(NC1CCOCC1)c1ccc(-c2cc(-c3c[nH]nc3-c3ccccn3)ccn2)cc1`, the “scaled lipid accumulation score” value is, setting by setting: under setting [3], ≤ 0; under setting [2], ≤ 0.

Regarding `O=C(Nc1c[nH]nc1-c1nc2ccc(CN3CCOCC3)cc2[nH]1)NC1CC1` [listing 1 of 2 here], the “scaled lipid accumulation score” value was 0.613 under setting [4]; 0.259 under setting [5]; 0.562 and 0.591 under setting [6]; 0.59 under setting [3]; 0.791 and 0.755 and 0.681 under setting [2].

Regarding `O=C(Nc1c[nH]nc1-c1nc2ccc(CN3CCOCC3)cc2[nH]1)NC1CC1` [listing 2 of 2 here], under setting [5], the “scaled lipid accumulation score” value is 0.877 (active).

Regarding `CCCCC[C@H](O)/C=C/[C@H]1[C@@H]2CO[C@@H](C2)[C@@H]1C/C=C\CCCC(=O)O`, under setting [1], the “scaled lipid accumulation score” value is ≤ 0.

`O=P(O)(O)O[C@@H]1[C@H](O)[C@H](O)[C@@H](OP(=O)(O)O)[C@H](OP(=O)(O)O)[C@H]1O` [D-myo-Inositol-1,4,5-triphosphate (sodium salt)]: the “scaled lipid accumulation score” value under setting [1] is 0.018.

Turning to `CN(C)CCCOc1nn(Cc2ccccc2)c2ccccc12` [Benzydamine HCl], the “scaled lipid accumulation score” value under setting [3] is 0.13.
